Consider 76 sequences from the supplement of paper PMC3334620.

Over roughly 33,000 sequences, “E-score (-0.5 to 0.5)” has its median near -8e-05; the highest 2% begin near 0.23. The full list was thinned out, with the highest values kept by preference.

The target of this assay is T1, Nrg2 (UniProt P38082).
T1 sequence: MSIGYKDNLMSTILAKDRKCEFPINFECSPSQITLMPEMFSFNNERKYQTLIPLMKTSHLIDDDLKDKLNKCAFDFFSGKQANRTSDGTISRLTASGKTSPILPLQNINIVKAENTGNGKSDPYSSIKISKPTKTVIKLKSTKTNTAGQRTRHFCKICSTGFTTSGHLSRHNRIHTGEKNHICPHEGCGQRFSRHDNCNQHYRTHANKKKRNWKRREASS
Description: PBM E-score (8-mer binding enrichment) (E-score (-0.5 to 0.5)); higher = stronger / more preferred TF binding. Particulars: protein concentration: 100 nM; construct: GST-full length. The method in brief: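 Universal all-10-mer Agilent arrays, fresh or stripped once, were converted to double-stranded form by primer extension. GST-tagged yeast transcription factors from PURExpress in vitro transcription/translation, full-length or DNA-binding domain only, were applied at about 100-200 nM and detected with fluorescent anti-GST. After masliner normalisation, the Universal PBM Analysis Suite scored each ungapped eight-base word together with its reverse complement by E-score.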
Turning to CTCGCTTA, the “PBM E-score” value is 0.132.

On to AATATTCA, for which the “PBM E-score” value is 0.144. The value for TATCAACA was 0.0479; that for GCATGATA was 0.0399; that for TAGGACAA was 0.049. The value for AGAGCTGA was 0.00384; that for ATGTAGTA was 0.154. Then CGCCCGAG, with 0.117. As to ACGTGGCT, the “PBM E-score” value was found to be -0.0848. Then TGAATCAA, with 0.232. The value for ATTTGTTA was 0.113; that for GAACCCCC was -0.322; that for ATCATTAA was 0.171. The value for CATGGGAA was 0.0176; that for CAACCCTG was 0.252.

As for TAGTATGA, the “PBM E-score” value is 0.26. Consider AACAAATT, for which the “PBM E-score” value turned out to be 0.251. The value for GTCCCTGA was 0.356; that for CGCGCGGC was 0.296.

Consider CCCACCCC, for which the “PBM E-score” value was 0.177. Then CCCGAACG, with -0.0859; and GTATAGCA, with 0.078; and CCGCGCCA, with -0.00589. Consider ATTTACTG, for which the “PBM E-score” value was 0.107. Then AAGGGTTG, with 0.167. Then GACTGTTA, with -0.0515; and CACTGAGC, with -0.0828; and GCAAGAGA, with -0.12. The value for AGGCTTCC was 0.0147; that for GAGACAGA was 0.14; that for AGATACTA was 0.0761. For the sequence AAAACGCC, the “PBM E-score” value worked out at 0.0808. As to CCCGACAG, the “PBM E-score” value was -0.165. The value for ACGCGGAA was -0.0174; that for CTTGGTCA was 0.138.

Take CCCTGACA: the “PBM E-score” value came out at 0.288. The value for AAATATTC was 0.127; that for GATACATC was 0.134; that for AGGGTCTG was 0.216. The value for CTGCGCGC was 0.306; that for CCAGGGAG was -0.107; that for ATTATGCA was -0.00258.

Regarding AACCCGCA, the “PBM E-score” value is 0.0835.

Regarding ACGAAGAC, the “PBM E-score” value turned out to be -0.135. Then GTATGCGA, with 0.136. Take CAGGGATG: the “PBM E-score” value is 0.211. The value for GTGTATTA was 0.233; that for AGGGACGA was 0.248; that for ATGATGAA was 0.31. The value for GGAATTAA was 0.153; that for TATAAAAA was 0.164; that for ATAGGAAC was -0.0698. As for AATGAACC, the “PBM E-score” value was 0.00986.

Take GGGGACCC: the “PBM E-score” value is 0.143. The value for GGTGGGGA was 0.265; that for GGGCCCAC was 0.203; that for GATTCAAC was 0.00265. Then ACTTGGAG, with -0.108; and CTTTTAAA, with -0.168; and CGCGTTTA, with 0.0535. The value for AGGGTTCC was 0.189; that for ATATTAAC was 0.176; that for AATCGCAG was 0.16. For GACCGGAC, the “PBM E-score” value was found to be -0.168. The value for CCCCTGGA was 0.0369; that for CGGCGCCG was 0.25; that for CGGATTGC was 0.161.

On to CAATAACA, for which the “PBM E-score” value is 0.0577. As to CGCTACTC, the “PBM E-score” value is -0.0612. Take CGCTAGCC: the “PBM E-score” value was found to be -0.255. The value for AAAAGCGT was -0.0481; that for TGCCAACA was 0.0266.

For the sequence CAGCACGA, the “PBM E-score” value worked out at 0.0405. For CACCAAGA, the “PBM E-score” value is 0.00109. Then AGCGATCA, with -0.156.

Turning to TGGAACAA, the “PBM E-score” value was found to be 0.155.
